Targets with a hit are over-represented here; the source holds about 7,900 in all. About 0.6% of all pairs of compound and target were hits.
Key:
Experiment in all cases: log2 fold change, soluble protein after heating vs DMSO (PISA); higher = thermal stabilisation; K562 cells, 10 uM, 30 min; active = over 0.2 and 3.5 SD of the protein, either way, in both replicates (recomputed)
[1] = compound: CC1=C(C=C(C=C1)NC(=O)C2=CC(=CC=C2)C(C)(C)C#N)NC3=CC4=C(C=C3)N=CN(C4=O)C
Summary of the method: (§1)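 For each measurement, 10 μM compound was applied for 30 min to K562 cells at 2×10^6 cells/mL. Aliquots were heated for 3 min across 48°C-58°C, pooled, and extracted in PBS with 0.5% NP-40 at 4°C; the supernatant after 21,000xg for 90 min was soluble protein. This was quantified by TMTpro 16plex LC-MS/MS with channel sums equalised, and thermal stability was reported relative to control samples from duplicates, on a log2 fold-change scale.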

[2] = compound: CC1=CC=C(C=C1)SC2=C3C=C(SC3=CN=C2)C(=O)N
Summary of the method: as §1

Nexturastat A = compound: CCCCN(Cc1ccc(C(=O)NO)cc1)C(=O)Nc1ccccc1 [Nexturastat A]
Summary of the method: as §1

vemurafenib = compound: CCCS(=O)(=O)Nc1ccc(F)c(C(=O)c2c[nH]c3ncc(-c4ccc(Cl)cc4)cc23)c1F [vemurafenib]
Summary of the method: as §1

[3] = compound: CCCS(=O)(=O)Nc1ccc(F)c(C(=O)c2c[nH]c3ncc(Cl)cc23)c1F
Summary of the method: as §1

[4] = compound: CCCc1cc(C)[nH]c(=O)c1CNC(=O)c1cc(-c2ccnc(N3CCN(C)CC3)c2)cc2c1cnn2C(C)C
Summary of the method: as §1

givinostat = compound: CCN(CC)Cc1ccc2cc(COC(=O)Nc3ccc(C(=O)NO)cc3)ccc2c1 [givinostat]
Summary of the method: as §1

barasertib = compound: CCN(CCCOc1ccc2c(Nc3cc(CC(=O)Nc4cccc(F)c4)[nH]n3)ncnc2c1)CCOP(=O)(O)O [barasertib]
Summary of the method: as §1

[5] = compound: CC[C@@H]1C(=O)N(C)c2cnc(Nc3ccc(C(=O)NC4CCN(C)CC4)cc3OC)nc2N1C1CCCC1
Summary of the method: as §1

volasertib = compound: CC[C@@H]1C(=O)N(C)c2cnc(Nc3ccc(C(=O)N[C@H]4CC[C@H](N5CCN(CC6CC6)CC5)CC4)cc3OC)nc2N1C(C)C [volasertib]
Summary of the method: as §1

[6] = compound: CC[C@H](C)N1C=C(C2=C(C=C(C=C21)C3=CN=C(C=C3)N4CCNCC4)C(=O)NCC5=C(C=C(NC5=O)C)C)C
Summary of the method: as §1

epoxomicin = compound: CC[C@H](C)[C@@H](C(=O)N[C@@H]([C@@H](C)O)C(=O)N[C@@H](CC(C)C)C(=O)[C@]1(CO1)C)NC(=O)[C@H]([C@@H](C)CC)N(C)C(=O)C [epoxomicin]
Summary of the method: as §1

[7] = compound: CCn1c(C(=O)N(C2CC2)C2CC2)cc2c3c(ncn3C)c(Nc3cc(C)n(C)n3)nc21
Summary of the method: as §1

[8] = compound: CCn1cc(-c2ccnc3[nH]c(-c4cccc(CN(C)C)c4)cc23)c(-c2ccc(NC(=O)N(C)C)cc2)n1
Summary of the method: as §1

[9] = compound: CN(C)CC(=O)Nc1ccc2[nH]c(=O)c3ccccc3c2c1
Summary of the method: as §1

rosiglitazone = compound: CN(CCOC1=CC=C(C=C1)C[C@H]2C(=O)NC(=O)S2)C3=CC=CC=N3 (racemic) [rosiglitazone]
Summary of the method: as §1

[10] = compound: CN1C2=C(C3=C1C(=O)N(N=C3)CC4=CC(=CC=C4)N)SC(=C2)S(=O)C
Summary of the method: as §1

[11] = compound: CN1CCC(CNc2ccc3ncc(-c4cccc(OC(F)(F)F)c4)n3n2)CC1
Summary of the method: as §1

[12] = compound: CC1=C(C=C(C=C1)NC(=O)C2=CC(=CC=C2)N(C)C)NC(=O)C3=CC=C(C=C3)O
Summary of the method: as §1

[13] = compound: CC1=NC(=CC=C1)C2=C(N=C(N2)C(C)(C)C)C3=CC4=NC=CN=C4C=C3
Summary of the method: as §1

Measured: log2 fold change

UFM1 isoform 2 (UniProt P61960)
UniProt P61960, sequence (P61960 whole entry, looked up): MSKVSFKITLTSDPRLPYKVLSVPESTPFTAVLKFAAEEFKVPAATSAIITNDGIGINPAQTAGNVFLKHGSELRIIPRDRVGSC
active: Nexturastat A -0.36
inactive: [1] 0.004 | [2] -0.01 | vemurafenib -0.13 | [3] 0.001 | [4] 0.127 | givinostat -0.146 | barasertib 0.053 | [5] 0.116 | volasertib 0.012 | [6] 0.069 | epoxomicin 0.029 | [7] 0.034 | [8] -0.001 | [9] 0.114 | rosiglitazone -0.03 | [10] 0.004 | [11] -0.005

TTC26
active: vemurafenib -0.598
inactive: [12] 0.116 | barasertib -0.139 | [9] -0.088 | rosiglitazone 0.068

TRIQK (UniProt Q629K1)
UniProt Q629K1, sequence (Q629K1 whole entry, looked up): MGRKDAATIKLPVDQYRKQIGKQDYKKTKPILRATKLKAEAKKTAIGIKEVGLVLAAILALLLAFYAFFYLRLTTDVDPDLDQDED
inactive: [1] -0.022 | [12] -0.007 | [13] -0.173 | Nexturastat A -0.028 | [4] 0.014 | barasertib -0.041 | epoxomicin -0.02 | rosiglitazone 0.039 | [10] -0.04

TOM1L2 (UniProt Q6ZVM7)
UniProt Q6ZVM7, sequence (Q6ZVM7 whole entry, looked up): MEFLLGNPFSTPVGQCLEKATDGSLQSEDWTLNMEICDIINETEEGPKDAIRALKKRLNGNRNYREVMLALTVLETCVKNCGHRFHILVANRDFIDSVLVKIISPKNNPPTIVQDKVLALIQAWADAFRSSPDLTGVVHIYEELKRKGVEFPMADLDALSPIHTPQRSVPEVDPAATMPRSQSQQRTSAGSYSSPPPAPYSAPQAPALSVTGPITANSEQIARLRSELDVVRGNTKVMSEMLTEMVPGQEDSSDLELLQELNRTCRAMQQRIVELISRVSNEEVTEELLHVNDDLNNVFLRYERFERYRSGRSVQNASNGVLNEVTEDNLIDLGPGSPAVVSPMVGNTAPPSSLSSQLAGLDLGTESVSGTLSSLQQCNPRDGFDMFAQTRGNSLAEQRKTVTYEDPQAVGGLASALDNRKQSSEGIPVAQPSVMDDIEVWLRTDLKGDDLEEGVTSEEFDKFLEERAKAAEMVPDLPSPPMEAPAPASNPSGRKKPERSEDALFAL
inactive: [1] -0.038 | [13] -0.132 | Nexturastat A -0.046 | vemurafenib -0.008 | givinostat 0.025 | [6] -0.025 | epoxomicin -0.035 | [7] 0.09 | [9] 0.127 | [10] -0.071

— the supplement of paper PMC10849652
